ST2 IL33 inh – inhibitors of human ST2 (IL1RL1) binding to IL-33, primary screen, biochemical, AlphaLISA | AlphaLISA ST2-Fc/biotin-IL-33 interaction, 1 h | hit rate 2.3% among 78,000 | Interleukin-1 receptor-like 1 (Homo sapiens), Q01638 | inhibition, % for hits at 17 µM; in the data active = inhibition above about 30%
Target sequence (Q01638 whole entry, looked up): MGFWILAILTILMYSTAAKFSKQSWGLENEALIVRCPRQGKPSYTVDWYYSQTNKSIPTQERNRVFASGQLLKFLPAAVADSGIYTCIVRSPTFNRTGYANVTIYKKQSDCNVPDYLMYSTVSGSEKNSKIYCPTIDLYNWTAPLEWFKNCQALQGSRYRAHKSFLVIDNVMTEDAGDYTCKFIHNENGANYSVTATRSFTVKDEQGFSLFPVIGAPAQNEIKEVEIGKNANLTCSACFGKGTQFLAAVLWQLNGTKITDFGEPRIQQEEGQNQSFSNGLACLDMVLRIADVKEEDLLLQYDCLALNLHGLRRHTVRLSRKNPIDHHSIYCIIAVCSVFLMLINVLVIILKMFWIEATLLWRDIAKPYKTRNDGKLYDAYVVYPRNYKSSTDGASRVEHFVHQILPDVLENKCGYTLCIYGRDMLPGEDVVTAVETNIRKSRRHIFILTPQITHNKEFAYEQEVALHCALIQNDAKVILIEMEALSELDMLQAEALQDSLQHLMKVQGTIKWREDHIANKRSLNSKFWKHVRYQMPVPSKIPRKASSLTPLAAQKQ
Numbers without * were called inactive; i = inactive. This is one part of a sample in which hits are shown more often than they occur.

SMILES | ST2 IL33 inh
CCS(=O)(=O)c1ncc(CN(C)C(C)c2nc(C)sc2C)n1Cc1ccccc1 (stereo not drawn) | i
COc1ccc(OC)c(NC(=O)C(=O)O)c1 | i
Cc1cc([N+](=O)[O-])ccc1NC(=O)C1C2C=CC(C2)C1C(=O)O (stereo not drawn) | i
CCn1c(C2CCN(C(=O)C3CC(=O)N(CC(C)C)C3)CC2)nn(C)c1=O (stereo not drawn) | i
COc1cc(/C=c2\sc3n(c2=O)CN(c2ccc(C)cc2)CN=3)c([N+](=O)[O-])cc1OC | 38%*
COc1cccc(N2CCC(N3CCCC(N4CCN(c5ccccc5C)CC4)C3)CC2)c1 (stereo not drawn) | i
COc1ccccc1NC(=O)C1CCCN1C(=O)c1ccc(-c2noc(C)n2)cc1 (stereo not drawn) | i
COc1cccc(C(=O)Nc2ccc(Nc3nc(C)cc(Nc4ccc(C)cc4)n3)cc2)c1 | i
N#Cc1nc(COc2ccc(Br)cc2)oc1N1CCN(Cc2ccccc2)CC1 | 56%*
Cc1ccccc1NS(=O)(=O)c1ccc(NS(=O)(=O)c2ccc(F)cc2)cc1 | i
CCC1(CC)C(=O)NC(=O)N=C1N | i
Cn1ccc(CC(=O)NC2CC(C)(C)Cc3c2cnn3-c2cccc(F)c2)c1 (stereo not drawn) | i
Cc1c(C(=O)N2CCOC3(CNCCOC3)C2)n(C)c2c(C)cccc12 (stereo not drawn) | i
CN(Cc1ccccc1)C(=O)c1cc(-c2ccc(F)cc2)on1 | i
CCOC(=O)c1c(C)n(-c2ccccc2)c2ccc(OC(=O)c3ccco3)cc12 | i
O=C(Nc1ccccc1Cl)c1ccccc1[N+](=O)[O-] | i
Cc1cccc2nc3c(nc12)C(=O)c1ccccc1C3=O | 32%*
COc1ccc(/C=C/C(=O)Nc2ccccc2C(=O)O)cc1OC | i
CC(C)CN1CCC(CNC(=O)c2ccc(N3CCCOCC3)nc2)C1 (stereo not drawn) | i
N#Cc1ccc(N2C[C@@H]3OCC(=O)N(Cc4ccccc4)[C@@H]3C2)nc1 | i
COc1cc(N/C=C(/C#N)c2nc(-c3ccc(OC)c(OC)c3)cs2)c(OC)cc1Cl | 40%*
CC(c1cccnc1)N(C)Cc1ccc(-n2cncn2)cc1 (stereo not drawn) | i
O=C(CC1CNCCO1)N1CCC(c2cc(-c3ccccc3Cl)n[nH]2)CC1 (stereo not drawn) | i
COc1c(/C=C2/OC(=O)c3c2cc(C)[nH]c3=O)ccc(Cl)c1Cl | i
CC1=C(C(N)=O)C(c2cccnc2)n2nc(SCc3ccccc3Cl)nc2N1 (stereo not drawn) | i
SMILES | ST2 IL33 inh
O=C(CN1C(=O)CSc2ccc(S(=O)(=O)N3CCCCC3)cc21)NCCN1CCCC1 | i
Cc1ccccc1NC1=CC(=NS(=O)(=O)c2ccc(F)cc2)c2ccccc2C1=O | 77%*
Cc1ccc2nc(-c3ccc(N=Cc4ccc5c(c4)OCO5)cc3O)oc2c1 | 32%*
Cc1ccc(N=Cc2nc(-c3ccccc3F)oc2O)c(C)c1 | 33%*
CSc1nc2n(n1)C(c1ccccc1F)C(C(=O)Nc1ccc(C)cc1C)=C(C)N2 (stereo not drawn) | i
Cc1cc(OCc2nc3ccccc3[nH]2)ccc1C(C)C | i
O=C(CN1C(=O)C2CCCCN2C(=O)c2ccccc21)NCc1ccc2c(c1)OCO2 (stereo not drawn) | i
Cc1ccsc1[C@@H]1CCN(C(=O)c2coc3c2C(=O)CCC3)C[C@H]1O | 32%*
CC(C)CCNC(=O)Cc1c(C(=O)O)[nH]c2ccccc12 | i
N#Cc1ccc([N+](=O)[O-])cc1C#N | i
Cc1cccc(NC(=O)c2cc3c([nH]c4ccccc43)c(C)n2)c1C | i
COc1ccc(NC(=O)O[C@@H]2CO[C@H]3[C@@H]2OC[C@@H]3NC(=O)Nc2cccc(C#N)c2)cc1 | 66%*
O=c1/c(=C/c2cccc([N+](=O)[O-])c2)sc2n1CN(c1ccc3c(c1)OCO3)CN=2 | 36%*
CCn1c(CC2CCN(C(=O)CCc3cnccn3)CC2)nn(C)c1=O | i
Cc1ccc(S(=O)(=O)N2CCc3ccccc32)cc1[N+](=O)[O-] | 36%*
Cc1nn(Cc2ccc(Cl)c(Cl)c2)c(C)c1NC(=O)CCCn1nc(C)c([N+](=O)[O-])c1C | i
C/C(=C\c1ccc(-c2ccc(Cl)c(C(=O)O)c2)o1)[N+](=O)[O-] | 32%*
O=C1CC(c2cccnc2N2CCOCC2)c2cnn(Cc3ccncc3)c2N1 (stereo not drawn) | i
COc1ccc(Cl)cc1NC(=O)C(=O)NCCO | i
COC(=O)[C@@H]1Cc2ncn(C)c2CN1S(=O)(=O)c1ccc(C#N)cc1 | i
CCC(=O)N1CCc2cc(Br)cc(S(=O)(=O)CCC(=O)NCCC(C)C)c21 | i
CC(C)Cn1nc(C(=O)NC2CCCC2)c2c1CCN(C(=O)c1cncs1)C2 | i
O=C(Nc1ccc2c(c1)OCO2)c1cc(-c2ccc(Cl)c(Cl)c2)on1 | i
COc1ccc(C(O)=C2C(=O)C(=O)N(CCN3CCNCC3)C2c2ccc(F)cc2)cc1 (stereo not drawn) | i
CCNc1ccccc1-c1nc2ccccc2[nH]c1=O | i
SMILES | ST2 IL33 inh
CCOc1ccc(S(=O)(=O)Nc2ccc(I)cc2)cc1 | i
CC(C)C(C(=O)O)N1C(=O)c2cccc([N+](=O)[O-])c2C1=O (stereo not drawn) | i
COC(=O)C1CC(=O)N(c2ccc(OCc3ccc(Cl)cc3)cc2)C1 (stereo not drawn) | i
Cc1ccc(-c2nnc(-c3nc(NCCN4CCOCC4)c4ccccc4n3)o2)cc1 | i
COc1ccc(CCC(=O)NCc2ccncc2)cc1 | i
O=C(NC1CCCCCC1)C1CCN(Cc2ccccc2)CC1 | i
Clc1ccc(CN2CC[C@H](c3nnc(-c4cccnc4)o3)C2)cc1 | i
